Among all 5,500 compounds or so, about 2,000 (36%) were called active. Not shown: some 18% with an inconclusive outcome. No stated cut-off is given here; in the data, active means normalized growth mostly below about 0.91 (no sharp cut-off); inconclusive means no clear call, values can overlap the other calls; inactive means mostly above about 0.92. The list shows a part of the results.
Experiment: chemical genetic growth profiling, strain panel (AID 1159580);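 further: tested at 20 µM; growth read once vehicle control cultures reached saturation at 30 °C; 1 = growth at the plate median or of vehicle wells; lower values mean less growth of the strain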
Details: S. cerevisiae deletion strains, growth OD

Measured: normalized growth

CCN1CCC[C@H]1CNC(=O)c1c(O)c(Cl)cc(Cl)c1OC
inactive: locus YAL040C, strain CLN3, active compounds read low 1.01 | locus YCL061C, strain MRC1 (second series), active compounds read low 1 | locus YDR363W, strain ESC2, active compounds read low 1.03 | locus YER002W, strain NOP16, active compounds read low 0.998 | locus YGR229C, strain SMI1, active compounds read low 1.02 | locus YMR263W, strain SAP30, active compounds read low 1.01 | locus YMR307W, strain GAS1, active compounds read low 1 | locus YNL128W, strain TEP1, active compounds read low 1.03 | locus YNL175C, strain NOP13, active compounds read low 1.01 | locus YNL197C, strain WHI3, active compounds read low 1.01 | locus YNL224C, strain SQS1, active compounds read low 1.03 | locus YNL322C, strain KRE1, active compounds read low 1.02 | locus YOR083W, strain WHI5 (second series), active compounds read low 1.02 | locus YPL241C, strain CIN2, active compounds read low 0.996
